# High-throughput results (PubChem BioAssay)
# PostGolgi ctrl – yeast control strain growth, post-Golgi counter-screen; efflux-deficient yeast background strain, growth absorbance A615, 16 h; inhibition, % at 10 µM; 98,000 tested, 5% active; AID 738
# PostGolgi yeast – growth inhibition of a yeast mutant, post-Golgi transport screen. post-Golgi transport phenotypic cell assay. inhibition, % at 10 µM. 98,000 tested, 0.9% active;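 also: yeast cells grown in 1536-well plates; yeast grown about 18 h at 30C before absorbance read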
# PTK2B oligo ant – blocks oligomerization of human Pyk2 in cells | Q14289 | Q293 cells, Pyk2 FERM NanoBiT luminescence; active compounds read low | z-score (the deposit names both 25 µM and 10 µM) | 99,000 tested, 0.83% active;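 active = Z-score of -3 or lower, scaled per plate to the spread of control and sample wells; inactive = z-score above -3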;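 also: negative z-score means lost luminescence so less FERM oligomerization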
# Target sequence (Q14289 whole entry, looked up): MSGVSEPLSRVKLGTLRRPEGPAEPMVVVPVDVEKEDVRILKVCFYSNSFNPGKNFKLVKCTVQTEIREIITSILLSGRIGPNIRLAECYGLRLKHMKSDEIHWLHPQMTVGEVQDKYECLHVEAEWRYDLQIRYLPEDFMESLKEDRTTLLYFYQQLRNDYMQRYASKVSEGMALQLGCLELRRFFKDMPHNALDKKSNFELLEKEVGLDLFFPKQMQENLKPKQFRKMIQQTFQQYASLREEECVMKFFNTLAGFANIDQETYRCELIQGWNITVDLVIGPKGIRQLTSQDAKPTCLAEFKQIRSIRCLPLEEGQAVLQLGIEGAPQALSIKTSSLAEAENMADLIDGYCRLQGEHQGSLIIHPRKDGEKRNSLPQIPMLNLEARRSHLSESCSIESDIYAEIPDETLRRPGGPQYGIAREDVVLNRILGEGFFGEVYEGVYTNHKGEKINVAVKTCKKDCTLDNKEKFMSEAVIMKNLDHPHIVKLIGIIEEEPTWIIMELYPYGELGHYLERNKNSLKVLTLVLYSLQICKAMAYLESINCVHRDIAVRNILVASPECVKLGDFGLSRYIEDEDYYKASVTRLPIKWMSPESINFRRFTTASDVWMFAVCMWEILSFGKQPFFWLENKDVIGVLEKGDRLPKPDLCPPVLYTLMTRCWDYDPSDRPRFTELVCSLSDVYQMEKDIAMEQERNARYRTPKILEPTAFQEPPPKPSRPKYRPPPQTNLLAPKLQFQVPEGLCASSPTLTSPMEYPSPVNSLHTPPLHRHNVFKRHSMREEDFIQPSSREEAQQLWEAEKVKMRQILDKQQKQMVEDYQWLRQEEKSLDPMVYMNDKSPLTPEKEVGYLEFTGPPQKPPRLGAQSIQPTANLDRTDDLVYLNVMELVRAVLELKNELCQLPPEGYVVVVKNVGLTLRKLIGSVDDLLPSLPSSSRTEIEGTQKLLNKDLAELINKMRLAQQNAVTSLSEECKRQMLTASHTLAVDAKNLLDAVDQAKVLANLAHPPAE
# Cav3 T inh – inhibitors of human Cav3.2 T-type calcium channel; O95180; Cav3.2-expressing cells, Fluo-4 calcium fluorescence FDSS; active compounds read low; B-score at 10 µM; 100,000 tested, 4% active; AID 449739;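 active = single-dose well whose peak fluorescence ratio is a statistical outlier from its plate by either plate-standardised score or position-corrected B-score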
# * marks the source's active call; other numbers are inactive results; x = not tested or not shown. The list is not random: actives were taken first. Their share in the collection is about 8%. Rule as the data show it, unless noted: active = inhibition above about 30%; inactive = the rest.
SMILES,PostGolgi ctrl,PostGolgi yeast,PTK2B oligo ant,Cav3 T inh
O=C(O)C[C@H]1c2ccccc2S(=O)(=O)N1C1CCCC1,x,x,x,0.077
Cc1c(C(=O)NCC2COc3ccccc3O2)oc2ccc(S(=O)(=O)N(C)C3CCCCC3)cc12 (configuration not stated),5,9,-0.51,-4.3*
CCn1c(CNC(=O)COc2ccc(C(C)C)cc2)nnc1SCC(=O)Nc1ccccc1F,3,5,-0.01,-1.9
CCOC(=O)C1=C(N)Oc2cc(C)oc(=O)c2C1c1cccnc1 (configuration not stated),0,0,0.93,1
N/C(=N\c1nc2c(c(=O)[nH]1)CCCC2)Nc1ccc(Oc2ccccc2)cc1,x,x,-0.39,-1.9
Cc1cccc(C)c1OCc1nnc(SCC(=O)NCCc2ccccc2)o1,x,x,-2.4,-5.7*
COc1ccc2c(c1OC)C(=O)NC(C)=C(C(=O)OC(C)(C)C)C2O (configuration not stated),-1,3,0.66,2.3
CCN(CC)S(=O)(=O)c1ccc(C)c(C)c1,21,1,0.35,0.055
CC(c1nnc(SCC(=O)c2c(N)n(C)c(=O)n(C)c2=O)n1-c1ccc(Cl)cc1)N(C)C (configuration not stated),37*,14,1.5,0.38
CC(=O)N1CCc2cc(S(=O)(=O)NC(CC(C)C)C(=O)Nc3ccc4c(c3)OCCO4)ccc21 (configuration not stated),-1,-1,-0.35,-0.041
Clc1cccc(NCc2nnc(SCc3ccccc3)o2)c1,20,11,0.26,-2.3
CCOC(=O)C1=C(N)Oc2ccc3ccccc3c2C1c1cccnc1 (configuration not stated),x,x,-3.1*,-0.84
CCOc1ccc(C2OC34CCCCC3C(C#N)(C#N)C2(C#N)C(=N)O4)cc1OC (configuration not stated),12,-9,0,1.8
O=S(=O)(Nc1ncnc2sc3c(c12)CCC3)c1ccc2ccccc2c1,18,5,0.68,-4.7*
O=C(CSc1n[nH]c(-c2ccc(Cl)cc2Cl)n1)Nc1ccccn1,33*,-3,0.83,x
CCc1nnc(NC(=O)C2Cc3ccccc3CN2S(=O)(=O)c2ccc(C)cc2)s1 (configuration not stated),41*,5,-3*,-2.9
CC1=C(C(=O)Nc2ccccc2)C(c2ccccc2)N2C(=O)CSC2=N1 (configuration not stated),13,-3,0.8,-11*
Cc1ccc2cccc(S(=O)(=O)N3CCN(c4cccc(Cl)c4)CC3)c2n1,57*,2,-3.1*,-2.9
CCOc1ccc(NC(=O)C23CC4CC(C2)CC(c2ccccc2)(C4)C3)cc1,14,7,0,-1.9*
CC(C)CNC(=O)CSc1nnc(-c2cccc(S(=O)(=O)N3CCCCC3)c2)o1,-2,-1,1.1,1.1
CCn1c(SCC(=O)c2ccc(Cl)cc2)nnc1-c1cccs1,18,4,-0.97,-0.35
COc1ccc(C(=O)COC(=O)CN2C(=O)NC(C)(C)C2=O)cc1OC,-8,12,1.2,-0.08
CC1CCN(S(=O)(=O)c2ccc(NC(=O)Cc3ccccc3)cc2)CC1,39*,-6,-0.48,-5.9*
Cn1c(CSc2nc3ccccc3s2)nc2ccccc21,16,-3,-0.32,-4.7*
CC1OC2(OC1C)C(=O)Nc1ccccc12 (configuration not stated),2,3,0.51,-3.1
SMILES,PostGolgi ctrl,PostGolgi yeast,PTK2B oligo ant,Cav3 T inh
C=C(C)COc1ccc(-c2nc(N)nc(C)c2Oc2ccccc2OC)c(O)c1,25,2,-2.9,0.15
O=C(CN(Cc1ccco1)C(=O)c1ccccc1)Nc1ccc(Cl)c(Cl)c1,39*,-8,-3.7*,-8.7*
O=C(Nc1cccnc1)c1ccc(COc2ccccc2Cl)o1,7,0,-0.39,2.5
CCOC(=O)c1c(-c2cccs2)csc1NC(=O)CN1CC(C)OC(C)C1 (configuration not stated),43*,-3,-2.1,-1.1
CCN(CC)S(=O)(=O)c1cccc(S(=O)(=O)N2CCCCC2)c1,0,10,-0.53,-0.014
O=C(C1CCN(S(=O)(=O)c2ccc3ccccc3c2)CC1)N1CCN(c2ncccn2)CC1,12,2,0.79,-0.073
